From PubChem BioAssay
DT40 TDP1 CPT: growth inhibition of DT40 Tdp1-/-;hTDP1 cells with camptothecin (screen for TDP1 inhibitors) | chicken DT40 Tdp1-/-;hTDP1 cells + 20 nM CPT, ATP luminescence, 48 h | Potency, µM (titrated, usually from 46.2 µM), most hits filed as inhibitors | 12% of 420,000 active; also: nearly all actives have a fitted effect of over 55% in size
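Chicken DT40 Tdp1-/- cells stably complemented with human TDP1 were seeded at 400 cells/well in medium containing 20 nM camptothecin, exposed to pin-transferred compounds, and grown at 37 °C for at least 48 hr. Viability was read as ATP luminescence.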
IL1B secr inh: blocks inflammasome-driven IL-1 beta release; THP-1 LPS/ATP IL-1B secretion, AlphaLISA, 16 h; stronger effect = lower value; activity change, % at 57.5 µM; 4.7% of 360,000 active; in the data active = activity change below about -50%; inconclusive = mostly about -30% to -49%
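Secreted IL-1B measured by AlphaLISA bead assay after 16 h compound exposure of THP-1 cells; compounds (final up to 57.5 uM) added 1 h before LPS (250 ng/mL) and ATP (1.25 mM) stimulation; lower signal means less secretion.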
TDP1 cell noCPT: qHTS for Inhibitors of human tyrosyl-DNA phosphodiesterase 1 (TDP1): qHTS in cells in absence of CPT. DT40 Tdp1-/- hTDP1 cells, no CPT, ATP luminescence, 48 h. Potency, µM (series often up to 46.2 µM), usual class: inhibitors. 15% of 420,000 active. AID 686978, 2013; also: nearly all actives have a fitted effect of over 55% in size
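A cellular qHTS used chicken DT40 cells lacking endogenous Tdp1 but carrying stably transfected human TDP1. Compounds were applied without camptothecin, and cell growth kinetics were judged by ATP-dependent luminescence after ≥48 hr.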
ClpP mod: qHTS Assay for Activators of ClpP; ATP-dependent Clp protease proteolytic subunit (Bacillus subtilis (strain 168)), P80244; purified B. subtilis ClpP, FRET peptide cleavage, 20 min; Potency, µM (titrated, usually from 57.5 µM); 1.9% of 340,000 active; AID 651965, 2013; active = well fitted falling curve with a large enough effect; inconclusive = small, poorly fitted or top-dose-only effect; inactive = no such curve, though single readings can be large or run the other way; also: the source files actives as falling curves though it sought activators and does not explain the sign; nearly all actives have a fitted effect of over 65% in size
Target sequence (P80244 whole entry, looked up): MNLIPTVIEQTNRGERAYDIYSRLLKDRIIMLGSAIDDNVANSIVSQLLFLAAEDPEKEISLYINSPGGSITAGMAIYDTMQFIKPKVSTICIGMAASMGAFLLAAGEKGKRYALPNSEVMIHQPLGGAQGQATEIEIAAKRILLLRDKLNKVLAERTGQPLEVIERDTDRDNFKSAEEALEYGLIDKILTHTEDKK
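Purified B. subtilis ClpP, 10 microg/mL final in Tris/HCl pH8 with KCl, BSA, glycerol and Tween-20, cleaved an Abz/nitrotyrosine-quenched decapeptide. Fluorescence (ex 320, em 430) was read at 0 and 20 min at room temperature. Delta was normalized to 5.8 microM ADEP and DMSO/no-enzyme controls.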
DRD3 agonist: activates the human D3 dopamine receptor. max activation, %. 0.58% of 410,000 active. D3R DiscoveRx beta-arrestin cells, luminescence, 90 min; in the data active = max activation above about 30%
Target sequence (P35462 whole entry, looked up): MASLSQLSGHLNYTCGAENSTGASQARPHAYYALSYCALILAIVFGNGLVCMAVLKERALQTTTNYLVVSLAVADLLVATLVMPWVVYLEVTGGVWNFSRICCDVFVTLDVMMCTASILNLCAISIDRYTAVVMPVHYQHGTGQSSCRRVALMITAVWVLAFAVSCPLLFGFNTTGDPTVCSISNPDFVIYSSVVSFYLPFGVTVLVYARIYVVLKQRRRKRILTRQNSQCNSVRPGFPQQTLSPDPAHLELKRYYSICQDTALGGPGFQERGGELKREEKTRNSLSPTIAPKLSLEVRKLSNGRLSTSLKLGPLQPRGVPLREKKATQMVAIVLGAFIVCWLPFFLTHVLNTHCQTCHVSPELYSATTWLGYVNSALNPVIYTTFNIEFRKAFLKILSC
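Agonist mode: compounds and dopamine controls were applied to plated cells for 90 min at 37 degrees C after an overnight attachment at 1500 cells/well. Luminescent read-out followed 30 - 60 minutes at room temperature with DiscoveRx detection reagent.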
D3 antag: D3 dopamine receptor (human) antagonism. P35462. D3R cells, DiscoveRx beta-arrestin luminescence, antagonist mode; stronger effect = lower value. max response, negative = inhibition, %. 2.5% of 360,000 active; in the data active = max response below about -50%; inconclusive = no clear call, values can overlap the other calls
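Cells plated overnight at 1500 cells/well, then exposed to library compounds with dopamine controls for 90 minutes at 37 degrees C. DiscoveRx reagent added for 30–60 minutes at room temperature; luminescence read, quantitative HTS format.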
Large screens that a line does not name were inactive. An excerpt weighted towards active compounds, which were near 21% of everything screened. Unless noted, calls follow the shape of the dose curve; as a rule, active = well fitted inhibition curve with a large enough effect; inconclusive = small, poorly fitted or top-dose-only effect; inactive = flat fitted curve, though single readings scatter.

Cc1cccc(NC(c2ccccc2C)c2ccc3ccc(C)nc3c2O)n1 (centres undefined)	DT40 TDP1 CPT inconclusive, TDP1 cell noCPT 14.6µM (no result: IL1B secr inh, D3 antag)
COc1ccc(S(=O)(=O)c2cnc3ccc(OC)cc3c2N2CCC3(CC2)OCCO3)cc1	DT40 TDP1 CPT 8.2µM, IL1B secr inh inconclusive, TDP1 cell noCPT 3.3µM
Cc1cc(-c2ccc(C)c(S(=O)(=O)NCCCN3CCCCCC3)c2)on1	IL1B secr inh -51
N#Cc1ccccc1NC(=O)C(=O)NCC(c1ccc2c(c1)OCO2)N1CCN(c2ccccc2)CC1 (centres undefined)	DT40 TDP1 CPT inconclusive, TDP1 cell noCPT 8.2µM (no result: IL1B secr inh, D3 antag)
CSc1ccc(/C=N/NC(=O)c2cccs2)cc1	TDP1 cell noCPT inconclusive (no result: ClpP mod)
Nc1cc(-c2ccc(Br)cc2)nn1Cc1ccccc1	DT40 TDP1 CPT inconclusive, IL1B secr inh -69
CCOc1ccccc1CNc1ccc(O)cc1	DT40 TDP1 CPT 16µM, TDP1 cell noCPT inconclusive
Cc1ccc(CNC(=O)C2CCCN(S(=O)(=O)c3cccc4nsnc34)C2)cc1 (centres undefined)	none (no result: IL1B secr inh, D3 antag)
O=c1c2cc3c(cc2n(Cc2ccc(F)cc2)c(=O)n1Cc1nc(-c2ccccc2)no1)OCO3	none (no result: IL1B secr inh, D3 antag)
O=C(N[C@@H](Cc1ccccc1)C(=O)N[C@@H](Cc1ccccc1)C(=O)O)OCc1ccccc1	none
Cc1ccc2c(c1)c1c(c(=O)n(Cc3ccccc3)c(=O)n1Cc1ccccc1F)n2C	ClpP mod inconclusive (no result: IL1B secr inh, D3 antag)
O=C(c1ccc(Cl)cc1)c1ccc(Oc2cc(NN3CCCCC3)c([N+](=O)[O-])cc2[N+](=O)[O-])cc1	DT40 TDP1 CPT inconclusive
CCc1cccc(C)c1NC(=O)Cn1c(=O)n(-c2ccc(C)cc2)c(=O)c2c1cnn2C	none (no result: IL1B secr inh, D3 antag)
O=C(Nc1ccc(C(F)(F)F)cc1)c1cnc(N2CCN(c3ccccn3)CC2)c2ccccc12	DT40 TDP1 CPT 21µM, TDP1 cell noCPT inconclusive (no result: ClpP mod)
O=[N+]([O-])c1cccc(C(=Nc2ccccc2)NO)c1	TDP1 cell noCPT inconclusive
Cc1nc(C(=O)NC2CCOCC2)sc1C1(C)CC(c2cccc([N+](=O)[O-])c2)=NO1 (centres undefined)	DT40 TDP1 CPT inconclusive, TDP1 cell noCPT inconclusive
Nc1nc2ccc(Br)cc2s1	none
COc1ccc(-c2noc(C3CCCN(S(=O)(=O)c4cccc(Cl)c4C)C3)n2)cc1OC (centres undefined)	DT40 TDP1 CPT inconclusive, TDP1 cell noCPT inconclusive
COc1cnc(-c2ccccn2)nc1Sc1ccc(Cl)cc1	DT40 TDP1 CPT 1.3µM, TDP1 cell noCPT 1.5µM, D3 antag -99
CN(C)CCCNc1ncnc2oc(-c3ccccc3)c(-c3ccccc3)c12	DT40 TDP1 CPT inconclusive, IL1B secr inh -83, TDP1 cell noCPT inconclusive, D3 antag inconclusive
O=C(CNC(=S)N(Cc1ccccc1)Cc1ccccc1F)NCc1ccc(Cl)cc1	DT40 TDP1 CPT inconclusive, IL1B secr inh -83, TDP1 cell noCPT inconclusive (no result: ClpP mod)
O=C(O)CCC/C=C\C[C@@H]1CO[C@H](C(F)(F)F)O[C@@H]1c1ccccc1O	none (no result: IL1B secr inh, ClpP mod, DRD3 agonist, D3 antag)
COc1ccc(-c2cc(C(=O)NCc3ccc(F)cc3)[nH]n2)c(C)c1	DT40 TDP1 CPT 18µM, TDP1 cell noCPT inconclusive
Cc1ccc(S(=O)(=O)Nc2ccc3c(c2)nc(CCN2CCCC2)n3C)cc1	DT40 TDP1 CPT inconclusive, IL1B secr inh -76.0, TDP1 cell noCPT inconclusive, D3 antag -57.3
Cc1cc(-c2ccc(C)c(S(=O)(=O)NCCCN3CCN(c4ccccc4F)CC3)c2)on1	DT40 TDP1 CPT inconclusive, TDP1 cell noCPT inconclusive, D3 antag -68
O=C(NCCC1=CCCCC1)c1cccc(S(=O)(=O)N2CCCCC2)c1	DT40 TDP1 CPT inconclusive, TDP1 cell noCPT 23.1µM
CCOC(=O)c1nn(-c2ccccc2Cl)c(=O)cc1OCC(=O)Nc1cccc(OC)c1	none
COc1ccc(CN(C)CC(=O)Nc2ccccc2-c2ccccc2)c(OC)c1	DT40 TDP1 CPT inconclusive, IL1B secr inh -51, TDP1 cell noCPT 18µM (no result: ClpP mod)
CN(C(=S)NC(=O)c1ccc(Cl)cc1)C1CCCCC1	DT40 TDP1 CPT inconclusive, TDP1 cell noCPT inconclusive
CC(C)(C)S(=O)N1Cc2cc(C(=O)N3CCc4ccccc4C3)nc(-c3cccc(-c4cccnc4)c3)c2[C@@H]1CCO (some centres undefined)	DT40 TDP1 CPT inconclusive, TDP1 cell noCPT 20.6µM, D3 antag inconclusive
Cc1ccccc1CN1C(=O)c2ccccc2Sc2ccc(C(=O)O)cc21	none
c1ccc(-n2ncc3c(NCCCN4CCOCC4)ncnc32)cc1	ClpP mod inconclusive, D3 antag inconclusive
COCCCNC(=O)C1CCN(S(=O)(=O)c2ccc3nc4c(c(C(=O)O)c3c2)CCCCC4)CC1	none
O=C(CCCl)Nc1nc2c(s1)CCc1ccccc1-2	DT40 TDP1 CPT 13µM, IL1B secr inh -98, TDP1 cell noCPT 5.8µM (no result: ClpP mod)
CCOc1ccc(-c2cc(C(=O)NCCCN3CCOCC3)c3ccccc3n2)cc1	DT40 TDP1 CPT inconclusive
COc1ccccc1C(C)NCC(=O)NCC(=O)Nc1ccc(F)c(F)c1F (centres undefined)	none (no result: ClpP mod)
O=C(Nc1ccc(C(F)(F)F)cc1)c1cccnc1N1CCOCC1	TDP1 cell noCPT inconclusive
Cc1cccc(-n2c(N)c(-c3nc4ccccc4n3C)c3nc4ccccc4nc32)c1	DT40 TDP1 CPT inconclusive, TDP1 cell noCPT inconclusive
COc1cc(SC)ccc1C(=O)Nc1c(C)cccc1C	DT40 TDP1 CPT inconclusive, TDP1 cell noCPT 13µM
COc1ccc(C(=O)/C=C/c2ccc(F)cc2)c(OC(=O)c2ccc([N+](=O)[O-])cc2)c1	DT40 TDP1 CPT inconclusive, IL1B secr inh -94.2, TDP1 cell noCPT 20.6µM, D3 antag inconclusive
O=C1/C(=C/C=C/c2ccco2)SC(=S)N1c1ccc(O)cc1	DT40 TDP1 CPT 18µM, TDP1 cell noCPT inconclusive
CN1CCN(CCCNC(=O)CN2C(=O)COc3ccccc32)CC1	none
CCOC(=O)N(NC(=O)C(O)(C(C)C)C(C)C)c1ccccc1	none
O=C(CSc1nnnn1-c1ccc(F)cc1)NNC(=O)c1ccco1	none
COc1ccc2c(-c3ccc(S(N)(=O)=O)cc3)c(-c3ccc(S(C)(=O)=O)cc3)sc2c1	DT40 TDP1 CPT 23µM, TDP1 cell noCPT inconclusive, D3 antag inconclusive
CCN1CCN(Cc2c(C)[nH]c3ccc(OC)cc3c2=O)CC1	TDP1 cell noCPT inconclusive, ClpP mod inconclusive, D3 antag -53
O=C(Cc1ccccc1)NNC(=O)Cc1ccccc1	none (no result: ClpP mod)
